# Results from PMC5540273 (PLoS ONE, 2017).
# Where two headings read alike, the source gives them in different places.
# Columns and labels:
# AAK1 = settings: concentration: 1 μM, replicates: in singlicate; n = 1
# ABL1-nonphosphorylated = settings: concentration: 1 μM, replicates: in singlicate; n = 1
# ABL1-phosphorylated = settings: concentration: 1 μM, replicates: in singlicate; n = 1
# ABL2 = settings: concentration: 1 μM, replicates: in singlicate; n = 1
# ACVR1B = settings: concentration: 1 μM, replicates: in singlicate; n = 1
# ACVR1 = settings: concentration: 1 μM, replicates: in singlicate; n = 1
# ACVR2A = settings: concentration: 1 μM, replicates: in singlicate; n = 1
# ACVR2B = settings: concentration: 1 μM, replicates: in singlicate; n = 1
# ACVRL1 = settings: concentration: 1 μM, replicates: in singlicate; n = 1
# ADCK3 = test system: T1, ADCK3; settings: concentration: 1 μM, replicates: in singlicate; n = 1
# T1 construct: gene CABC1
# ADCK4 = settings: concentration: 1 μM, replicates: in singlicate; n = 1
# AKT1 = settings: concentration: 1 μM, replicates: in singlicate; n = 1
# AKT2 = settings: n = 1
# AKT3 = settings: concentration: 1 μM, replicates: in singlicate; n = 1
# ALK = settings: concentration: 1 μM, replicates: in singlicate; n = 1
# AMPK-alpha1 = test system: T2, AMPK-alpha1; settings: concentration: 1 μM, replicates: in singlicate; n = 1
# T2 construct: gene PRKAA1
# AMPK-alpha2 = test system: T3, AMPK-alpha2; settings: concentration: 1 μM, replicates: in singlicate; n = 1
# T3 construct: gene PRKAA2
# ANKK1 = settings: concentration: 1 μM, replicates: in singlicate; n = 1
# ARK5 = test system: T4, ARK5; settings: concentration: 1 μM, replicates: in singlicate; n = 1
# T4 construct: gene NUAK1
# ASK1 = test system: T5, ASK1; settings: concentration: 1 μM, replicates: in singlicate; n = 1
# T5 construct: gene MAP3K5
# [1] = concentration: 1 μM, replicates: in singlicate
# 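Also: KINOMEscan kinase panel screen.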
compound,measurement,setting,value
O=C(NC1CCN(c2ccnc(Nc3ccc(F)cc3)n2)C1)c1cc2ccccc2s1 (stereo not drawn) [GSK1379716],%Inh,AAK1,7%
same,%Inh,ABL1-nonphosphorylated,0%
same,%Inh,ABL1-phosphorylated,0%
same,%Inh,ABL2,21%
same,%Inh,ACVR1B,0%
same,%Inh,ACVR1,0%
same,%Inh,ACVR2A,0%
same,%Inh,ACVR2B,5%
same,%Inh,ACVRL1,11%
same,%Inh,ADCK3,24%
same,%Inh,ADCK4,61%
same,%Inh,AKT1,0%
same,%Inh,AKT2; [1],16%
same,%Inh,AKT3,0%
same,%Inh,ALK,3%
same,%Inh,AMPK-alpha1,7%
same,%Inh,AMPK-alpha2,20%
same,%Inh,ANKK1,0%
same,%Inh,ARK5,21%
same,%Inh,ASK1,14%
Cl.NC(=O)c1cccc(Nc2nccc(Nc3ccc(Oc4c(Cl)cccc4Cl)c(Cl)c3)n2)c1 [GW659009],%Inh,AAK1,15%
same,%Inh,ABL1-nonphosphorylated,67%
same,%Inh,ABL1-phosphorylated,0%
same,%Inh,ABL2,85%
same,%Inh,ACVR1B,100%
same,%Inh,ACVR1,0%
same,%Inh,ACVR2A,0%
same,%Inh,ACVR2B,0%
same,%Inh,ACVRL1,7%
same,%Inh,ADCK3,0%
same,%Inh,ADCK4,14%
same,%Inh,AKT1,0%
same,%Inh,AKT2; [1],0%
same,%Inh,AKT3,0%
same,%Inh,ALK,3%
same,%Inh,AMPK-alpha1,0%
same,%Inh,AMPK-alpha2,0%
same,%Inh,ANKK1,3%
same,%Inh,ARK5,0%
same,%Inh,ASK1,0%
c1ccc(Oc2ccc(Nc3ccnc4cc(-c5ccc(CNCCN6CCOCC6)o5)ccc34)cc2)nc1 [GW567145],%Inh,AAK1,6%
same,%Inh,ABL1-nonphosphorylated,78%
same,%Inh,ABL1-phosphorylated,12%
same,%Inh,ABL2,6%
same,%Inh,ACVR1B,0%
same,%Inh,ACVR1,8%
same,%Inh,ACVR2A,0%
same,%Inh,ACVR2B,14%
same,%Inh,ACVRL1,0%
same,%Inh,ADCK3,2%
same,%Inh,ADCK4,31%
same,%Inh,AKT1,0%
same,%Inh,AKT2; [1],10%
same,%Inh,AKT3,0%
same,%Inh,ALK,0%
same,%Inh,AMPK-alpha1,0%
same,%Inh,AMPK-alpha2,0%
same,%Inh,ANKK1,34%
same,%Inh,ARK5,44%
same,%Inh,ASK1,0%
Cn1cc(-c2ccc3c(c2)CCN3C(=O)Cc2cccc(F)c2)c2c(N)ncnc21 [GSK2603358],%Inh,AAK1,18%
same,%Inh,ABL1-nonphosphorylated,58%
same,%Inh,ABL1-phosphorylated,41%
same,%Inh,ABL2,35%
same,%Inh,ACVR1B,0%
same,%Inh,ACVR1,0%
same,%Inh,ACVR2A,0%
same,%Inh,ACVR2B,69%
same,%Inh,ACVRL1,0%
same,%Inh,ADCK3,2%
same,%Inh,ADCK4,35%
same,%Inh,AKT1,0%
same,%Inh,AKT2; [1],9%
same,%Inh,AKT3,0%
same,%Inh,ALK,20%
same,%Inh,AMPK-alpha1,7%
same,%Inh,AMPK-alpha2,22%
same,%Inh,ANKK1,0%
same,%Inh,ARK5,17%
same,%Inh,ASK1,11%
CCn1c(-c2nonc2N)nc2c(C#CC(C)(C)O)ncc(OCCCCN)c21.O=C(O)C(F)(F)F.O=C(O)C(F)(F)F [GSK507274],%Inh,AAK1,41%
same,%Inh,ABL1-nonphosphorylated,0%
same,%Inh,ABL1-phosphorylated,4%
same,%Inh,ABL2,11%
same,%Inh,ACVR1B,0%
same,%Inh,ACVR1,3%
same,%Inh,ACVR2A,7%
same,%Inh,ACVR2B,0%
same,%Inh,ACVRL1,0%
same,%Inh,ADCK3,26%
same,%Inh,ADCK4,13%
same,%Inh,AKT1,93.5%
same,%Inh,AKT2; 1 µM,99.1%
same,%Inh,AKT3,72%
same,%Inh,ALK,28%
same,%Inh,AMPK-alpha1,1%
same,%Inh,AMPK-alpha2,0%
same,%Inh,ANKK1,0%
same,%Inh,ARK5,50%
same,%Inh,ASK1,0%
Cc1ccc(C(=O)N2CC[C@@H](O)C2)cc1-n1c(C)cc(OCc2ccc(F)cc2F)c(Br)c1=O,%Inh,AAK1,0%
same,%Inh,ABL1-nonphosphorylated,92.1%
same,%Inh,ABL1-phosphorylated,90.5%
same,%Inh,ABL2,72%
same,%Inh,ACVR1B,12%
same,%Inh,ACVR1,0%
same,%Inh,ACVR2A,31%
same,%Inh,ACVR2B,0%
same,%Inh,ACVRL1,0%
same,%Inh,ADCK3,0%
same,%Inh,ADCK4,66%
same,%Inh,AKT1,0%
same,%Inh,AKT2; [1],0%
same,%Inh,AKT3,0%
same,%Inh,ALK,0%
same,%Inh,AMPK-alpha1,2%
same,%Inh,AMPK-alpha2,0%
same,%Inh,ANKK1,0%
same,%Inh,ARK5,0%
same,%Inh,ASK1,0%
Cl.Cl.NCC(C(=O)Nc1cc(Br)c(-c2ccnc3[nH]ccc23)s1)c1ccccc1 (stereo not drawn) [GSK1269851],%Inh,AAK1,78%
same,%Inh,ABL1-nonphosphorylated,14%
same,%Inh,ABL1-phosphorylated,32%
same,%Inh,ABL2,35%
same,%Inh,ACVR1B,67%
same,%Inh,ACVR1,47%
same,%Inh,ACVR2A,0%
same,%Inh,ACVR2B,5%
same,%Inh,ACVRL1,0%
same,%Inh,ADCK3,65%
same,%Inh,ADCK4,95.7%
same,%Inh,AKT1,61%
same,%Inh,AKT2; [1],25%
same,%Inh,AKT3,66%
same,%Inh,ALK,39%
same,%Inh,AMPK-alpha1,0%
same,%Inh,AMPK-alpha2,0%
same,%Inh,ANKK1,0%
same,%Inh,ARK5,0%
same,%Inh,ASK1,0%
O=C(Nc1cccc(-c2nn3ccccc3c2-c2ccnc(Nc3cccc(C(F)(F)F)c3)n2)c1)c1c(F)cccc1F [GSK292658],%Inh,AAK1,0%
same,%Inh,ABL1-nonphosphorylated,11%
same,%Inh,ABL1-phosphorylated,0%
same,%Inh,ABL2,21%
same,%Inh,ACVR1B,0%
same,%Inh,ACVR1,0%
same,%Inh,ACVR2A,0%
same,%Inh,ACVR2B,0%
same,%Inh,ACVRL1,0%
same,%Inh,ADCK3,0%
same,%Inh,ADCK4,0%
same,%Inh,AKT1,0%
same,%Inh,AKT2; [1],8%
same,%Inh,AKT3,2%
same,%Inh,ALK,0%
same,%Inh,AMPK-alpha1,0%
same,%Inh,AMPK-alpha2,13%
same,%Inh,ANKK1,13%
same,%Inh,ARK5,12%
same,%Inh,ASK1,2%
Cn1cc(-c2ccc3c(c2)CCN3C(=O)Cc2cccc(Cl)c2)c2c(N)ncnc21 [GSK2606590],%Inh,AAK1,30%
same,%Inh,ABL1-nonphosphorylated,78%
same,%Inh,ABL1-phosphorylated,30%
same,%Inh,ABL2,53%
same,%Inh,ACVR1B,0%
same,%Inh,ACVR1,0%
same,%Inh,ACVR2A,0%
same,%Inh,ACVR2B,53%
same,%Inh,ACVRL1,0%
same,%Inh,ADCK3,0%
same,%Inh,ADCK4,1%
same,%Inh,AKT1,0%
same,%Inh,AKT2; [1],10%
same,%Inh,AKT3,0%
same,%Inh,ALK,30%
same,%Inh,AMPK-alpha1,4%
same,%Inh,AMPK-alpha2,20%
same,%Inh,ANKK1,0%
same,%Inh,ARK5,13%
same,%Inh,ASK1,9%
